Screening data (PubChem BioAssay)
An excerpt weighted towards active compounds, which were near 7.8% of everything screened.
NOMO-1 viab: STK33 inhibitor candidate reducing NOMO-1 cell viability. NOMO-1 AML viability, CellTiter-Glo luminescence, 72 h. inhibition, % (no concentration beside the values). 37,000 compounds, 7.5% hits. AID 2330; in the data active = inhibition above about 80%; inconclusive = no clear call, values can overlap the other calls
MITF inhib: inhibitors of MITF | inhibition, % (no concentration beside the values) | 37,000 compounds, 0.28% hits | AID 2240 | TRPM1 promoter luciferase, luminescence, 24 h; in the data active = inhibition above about 85%; inconclusive = no clear call, values can overlap the other calls; inactive = below about 68%;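 note: human melanocyte line stably carrying TRPM1 promoter luciferase reporter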
Hedgehog inh: blocks Sonic Hedgehog signaling. Shh-LIGHT2 Gli-luciferase reporter, 30 h. inhibition, % (concentration not given with the values). 22,000 compounds, 2.1% hits;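 active = mean inhibition across valid replicates above about 65%, limit read from the data; inconclusive = mean under the limit, yet half or more replicates past it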;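 note: pathway switched on by Shh-conditioned medium diluted 1 in 25 in low serum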
Numbers without * were called inactive; u = inconclusive; x = not tested or not shown.

SMILES	NOMO-1 viab	MITF inhib	Hedgehog inh
CCOC(=O)c1ccc(NC(=O)CSc2nc3sc4c(c3c(=O)n2C)CCCC4)cc1	33	41	x
CCCCN1C(=O)/C(=C2/Sc3ccc(OC)cc3N2C)SC1=S	29	-6	-9
O=C(Nc1ccc(S(=O)(=O)Nc2ccccn2)cc1)c1cccnc1	-16	-18	x
Cc1oc2cc(OC(C)C)ccc2c(=O)c1-c1ccc2c(c1)OCCO2	-12	-21	-14
Cc1ccc(S(=O)(=O)Nc2ccc(Br)cc2CNc2nc3ccccc3n2C)cc1	23	13	x
C/C=C(/C)C(=O)O[C@H]1C=C(C)C[C@H](OC(=O)c2ccc(O)cc2)C2[C@](O)(C(C)C)CC[C@@]21C (stereo partly specified)	122*	42	10
C[C@@H]1CN([C@H](C)CO)C(=O)Cc2cc(NC(=O)Nc3ccc4c(c3)OCO4)ccc2O[C@@H]1CN(C)Cc1ccc2c(c1)OCO2	6	-2	72*
Cc1ccccc1-n1nnnc1SCC(=O)Nc1cccc(Cl)c1Cl	5	6	x
O=C(CCn1cnc2ccccc2c1=O)Nc1ccc(S(=O)(=O)N2CCOCC2)cc1	-14	-17	x
C[C@@H]1CN([C@@H](C)CO)C(=O)Cc2cc(NC(=O)NC3CCCCC3)ccc2O[C@@H]1CN(C)Cc1ccncc1	-1	-7	-22
CC(C)NC(=O)Nc1ccc2c(c1)C(=O)N([C@H](C)CO)C[C@H](C)[C@H](CN(C)Cc1ccc(C(F)(F)F)cc1)OCCCC[C@@H](C)O2	40	14	x
Cc1ccc(S(=O)(=O)N(C)C[C@@H]2Oc3c(NC(=O)Nc4ccc5c(c4)OCO5)cccc3C(=O)N([C@@H](C)CO)C[C@H]2C)cc1	19	-5	-44
COc1ccc(C(=O)C(C)Oc2cccc(NC(=O)c3ccccc3[N+](=O)[O-])c2)cc1 (stereo unspecified)	26	-7	x
Cc1ccc(S(=O)(=O)N(C)C[C@@H]2Oc3ccc(NC(=O)CCC(F)(F)F)cc3CC(=O)N([C@H](C)CO)C[C@H]2C)cc1	-11	-1	-41
C[C@H]1CN([C@@H](C)CO)C(=O)Cc2cc(NS(=O)(=O)c3ccc(F)cc3)ccc2O[C@@H]1CN(C)CC1CCCCC1	123*	7	21
C[C@@H]1CCCCO[C@@H](CN(C)Cc2ccc3c(c2)OCO3)[C@@H](C)CN([C@H](C)CO)C(=O)c2cc(NC(=O)Nc3ccc(C(F)(F)F)cc3)ccc2O1	113*	8	x
C[C@@H]1CN([C@@H](C)CO)C(=O)c2cc(NC(=O)Nc3ccc4c(c3)OCO4)ccc2O[C@H]1CN(C)Cc1ccc(C(F)(F)F)cc1	93*	15	x
C[C@H](CO)N1C[C@H](C)[C@H](CN(C)S(=O)(=O)c2ccccc2)Oc2ccc(NC(=O)Nc3ccc(F)cc3)cc2CC1=O	95*	9	-5
O=C(O)c1ccc(Cl)c(S(=O)(=O)N2CCCC2C(=O)O)c1 (stereo unspecified)	8	-21	x
CNC(=O)c1ccc2nc(N)sc2c1	40	-7	-27
O=C(NCCCN1CCOCC1)C(=O)NC1CC1	19	-11	x
COc1ccc(C(=O)CCC(=O)Nc2ccc(C(=O)O)cc2)c(OC)c1	-17	1	x
COc1ccc(NC(=O)COc2cc(C)c(Br)cc2C)c([N+](=O)[O-])c1	-8	-7	x
C[C@H]1CN([C@@H](C)CO)C(=O)Cc2cc(N(C)C)ccc2O[C@@H]1CN(C)Cc1ccc(C(=O)Nc2ccccc2N)cc1	140*	25	x
Cc1ccc(S(=O)(=O)Nc2ccc3c(c2)CC(=O)N([C@@H](C)CO)C[C@@H](C)[C@@H](CN(C)Cc2ccc(C(=O)Nc4ccccc4N)cc2)O3)cc1	109*	11	x
SMILES	NOMO-1 viab	MITF inhib	Hedgehog inh
C[C@@H]1CN([C@@H](C)CO)C(=O)c2cccc(NC(=O)Nc3ccc(C(F)(F)F)cc3)c2O[C@H]1CN(C)C(=O)Nc1cccc2ccccc12	106*	40	-150
C[C@H]1CN([C@@H](C)CO)C(=O)Cc2cc(NS(C)(=O)=O)ccc2O[C@@H]1CN(C)Cc1ccc(C(=O)Nc2ccccc2N)cc1	16	-7	x
Cc1ccc(S(=O)(=O)N(C)C[C@@H]2Oc3c(NS(=O)(=O)c4c(C)noc4C)cccc3C(=O)N([C@@H](C)CO)C[C@@H]2C)cc1	-6	-1	89*
COc1ccc(OCc2ncc(-c3ccc4c(c3)OCCCO4)s2)cc1	6	-15	3
C[C@H]1CN([C@@H](C)CO)C(=O)Cc2cc(NC(=O)Nc3cccc4ccccc34)ccc2O[C@H]1CN(C)Cc1ccc(C(=O)Nc2ccccc2N)cc1	105*	11	x
C[C@@H]1CN([C@H](C)CO)C(=O)c2cccc(N(C)C)c2O[C@H]1CN(C)Cc1ccc(C(F)(F)F)cc1	81*	13	19
COc1cc(NS(=O)(=O)c2ccccc2[N+](=O)[O-])c(OC)cc1Cl	10	-9	x
C[C@H](CO)N1C[C@H](C)[C@@H](CN(C)Cc2ccc(Cl)c(Cl)c2)Oc2c(NC(=O)Nc3ccc(F)cc3)cccc2C1=O	99*	20	-4
Cc1nn(C)c(C)c1CN1CCN(C(=S)Nc2ccc(S(N)(=O)=O)cc2)CC1	-4	-18	x
C[C@H]1CN([C@@H](C)CO)C(=O)Cc2cc(NC(=O)Nc3ccc(C(F)(F)F)cc3)ccc2O[C@@H]1CN(C)Cc1ccncc1	20	3	38
NC(=O)CSc1nc2sc3c(c2c(=O)n1Cc1ccccc1)CCCC3	19	12	x
CNC(=O)C(C)N(c1cc(C)cc(C)c1)S(C)(=O)=O (stereo unspecified)	23	-14	x
CCOC(=O)C1=NNCC1C(=O)OCC (stereo unspecified)	96*	13	x
COc1ccc(NC(=O)Nc2cccc3c2O[C@H](CN(C)Cc2ccc(C(=O)Nc4ccccc4N)cc2)[C@@H](C)CN([C@@H](C)CO)C3=O)cc1	128*	2	x
CC(=O)NCCOc1c(C)cccc1C	8	-4	-15
C[C@@H]1CN([C@@H](C)CO)C(=O)c2cc(NC(=O)Nc3cccc4ccccc34)ccc2O[C@H]1CN(C)Cc1ccc(C(F)(F)F)cc1	87*	8	-23
CC(C)(Oc1ccc(Cl)cc1)C(=O)Nc1cccc(-c2nc3ncccc3o2)c1	42	28	x
COc1cccc(NC(=O)C(C)N(c2cc(C)cc(C)c2)S(C)(=O)=O)c1 (stereo unspecified)	26	2	x
CS(=O)(=O)N(CC(=O)Nc1cc(Cl)cc(Cl)c1)c1cccc(Cl)c1	2	-19	x
C[C@@H]1CN([C@H](C)CO)C(=O)Cc2cc(NC(=O)Nc3ccc(F)cc3)ccc2O[C@H]1CN(C)S(=O)(=O)c1ccccc1	8	-9	x
C[C@@H]1CN([C@H](C)CO)C(=O)c2cccc(NC(=O)Nc3ccc4c(c3)OCO4)c2O[C@H]1CN(C)Cc1ccc(C(=O)Nc2ccccc2N)cc1	127*	22	x
COc1cc2c(cc1OC)[C@@H]1C(=O)c3ccc4c(c3O[C@@H]1CO2)CCC(C)(C)O4	44	u	94*
